Reference: PubChem BioAssay AID2762 (National Center for Advancing Translational Sciences (NCATS), 2010)
Inconclusive results are not listed. Values without a mark were called inactive. The source made the active and inactive calls. Calls follow the shape of the dose curve; as a rule, active = well fitted inhibition curve with a large enough effect; inconclusive = small, poorly fitted or top-dose-only effect, or effect the other way; inactive = no such curve, though single readings can be large or run the other way.

molecular target: Nuclear receptor ROR-gamma (Mus musculus) (UniProt P51450); assay: Concentration response confirmation assay for inhibitors of ROR gamma transcriptional activity; conditions: Drosophila S2 Gal4-RORgamma UAS-luciferase, 20 h; series mostly up to 46.1 µM; activity change, negative = inhibition: at the top concentration
Excerpt: NIH Molecular Libraries Probe Production Network [MLPCN] NIH Chemical Genomics Center [NCGC] MLPCN Grant: R03 DA026211-01 Assay Provider: Dan Littman, New York University Assay Overview: The retinoic acid-related orphan receptor (ROR) gamma is a transcription factor that has a central role in the differentiation of Th17 cells, a subset of T helper cells that secrete the inflammatory cytokines IL-17, IL-17F, and IL-22. Th17 cells have been implicated in graft versus host disease, autoimmune disease and asthma. ROR gamma is induced in naive T helper cells in the presence of TGF-beta combined with IL-6, IL-21, or IL-23, and thereafter directs the expression of the Th17 lineage cytokines. To study the mechanism of action of ROR gamma, an insect cell-based assay was screened. This Drosophila Schneider cell line was stably transfected with two vectors: a gene expressing a fusion of the Gal4 DNA binding domain and ROR gamma transactivation domain under the control of the metallothionine promoter and a Photinus luciferase reporter regulated by the Gal4 binding site enhancer, UAS. […] Small molecule inhibitors of ROR gamma activity are detected by a decrease in luciferase reporter activity.
Assay Protocol Summary: For screening, 600 cells in 4 uL/well were dispensed into white solid 1536-well plates (Grenier) using a solenoid-based dispenser. Following transfer of 23 nL compound or DMSO vehicle by a pin tool, the plates were incubated 1 hr at ambient temperature, and 1 uL/well copper sulfate (700 uM final concentration) was added. The plates were centrifuged 15 s at 1000 RPM and incubated 20 hr at ambient temperature. After addition of 1.5 uL Photinus luciferase detection reagent, the plates were incubated 10 min at ambient temperature and then read by an ViewLux (Perkin Elmer) to detect luminescence. Keywords: NIH Roadmap, MLPCN, MLI, MLSMR, qHTS, NCGC, qHTS, nuclear hormone receptor, retinoic acid-related orphan receptor, ROR gamma

Nuclear receptor ROR-gamma (Mus musculus), sequence (P51450 whole entry, looked up, the tested form may be a part): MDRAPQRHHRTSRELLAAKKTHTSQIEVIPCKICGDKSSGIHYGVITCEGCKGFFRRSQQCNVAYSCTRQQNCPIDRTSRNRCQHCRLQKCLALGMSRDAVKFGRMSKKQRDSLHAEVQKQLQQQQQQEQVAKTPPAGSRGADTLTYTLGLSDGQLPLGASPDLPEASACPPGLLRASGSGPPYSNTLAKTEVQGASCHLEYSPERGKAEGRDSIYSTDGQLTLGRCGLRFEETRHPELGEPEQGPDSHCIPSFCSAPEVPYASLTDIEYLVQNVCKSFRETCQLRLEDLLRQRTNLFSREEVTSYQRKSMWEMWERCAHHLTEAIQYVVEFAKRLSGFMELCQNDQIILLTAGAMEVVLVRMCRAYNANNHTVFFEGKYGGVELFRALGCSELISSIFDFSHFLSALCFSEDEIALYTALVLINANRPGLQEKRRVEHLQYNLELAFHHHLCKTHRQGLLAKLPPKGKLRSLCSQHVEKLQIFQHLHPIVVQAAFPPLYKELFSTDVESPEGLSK

Structure (SMILES)	Potency	activity change, negative = inhibition
O=C(CCCN1C(=O)/C(=C/c2ccccc2Cl)SC1=S)NNC(=O)c1ccc(Cl)cc1Cl	1.58 µM (active)	–
Cc1cccc(-c2ocnc2C(=O)Nc2ccccc2NC(=O)c2ccccn2)c1	2.23 µM (active)	–
O=S(=O)(NCc1ccccn1)C(F)(F)F	7.05 µM (active)	–
COc1ccc(-n2ncc(Cl)c(Cl)c2=O)cc1	8.88 µM (active)	–
Cc1cc(C)c2sc(NC(=O)c3ccc(N4C(=O)CCC4=O)cc3)nc2c1	0.0705 µM (active)	–
COc1ccc(C(=O)Nc2ccc(NC(=O)c3cccs3)cn2)cc1	–	-1.79%
CCN(CC)c1ccc2cc(-c3nc4ccccc4[nH]3)c(=O)oc2c1	3.97 µM (active)	–
Cc1cc(C)c2[nH]c(C(=O)Nc3ccc4c(c3)OCO4)cc2c1	0.125 µM (active)	–
Cc1ccccc1NC(=O)CCN1CCN(C)CC1	–	8.95%
Oc1ccc(COCc2ccccc2)c2cccnc12	1.58 µM (active)	–
CCN1C(=O)/C(=C/c2ccc(N3CCCC3)cc2)NC1=S	6.28 µM (active)	–
Cc1cc(-c2ccccc2)nc(N2CCC(C(=O)NCc3ccccc3Cl)CC2)n1	–	-6.36%
COc1cccc2cc(-c3n[nH]c(=S)n3C)oc12	15.8 µM (active)	–
CCOC(=O)C1CCN(c2ncnc3c2cnn3-c2ccc(OC)cc2)CC1	–	9.59%
Cc1ccc2nc(-c3ccc(NC(=O)COC(=O)c4ccc([N+](=O)[O-])o4)cc3)sc2c1	0.315 µM (active)	–
NC(=O)/C=C/C(=O)Nc1ccc(Cl)cc1	8.88 µM (active)	–
CCN1CCCc2cc(CN(CCN3CCOCC3)C(=S)Nc3ccc(C)cc3)ccc21	9.96 µM (active)	–
Fc1cccc2sc(Nc3nnc(-c4ccco4)o3)nc12	1.99 µM (active)	–
CC(C)(C)c1ccc(-c2noc(CCC(=O)Nc3cccnc3)n2)cc1	0.0996 µM (active)	–
CCn1cc(C(=O)O)c(=O)c2cc(F)c(N3CCN(C(=S)NC(=O)c4ccccc4C)CC3)cc21	–	-24.2%

Structure (SMILES)	Potency	activity change, negative = inhibition
CCOC(=O)Cc1ccc(NC(=O)c2ccc(C(C)(C)C)cc2)cc1	–	50.4%
CCOC(=O)C(C(=O)OCC)C(C(=O)OCC)N1CCOCC1 (stereo not given)	3.15 µM (active)	–
COc1ccc(-c2cc(C(=O)NNC3=NCCC3)c3c(C)nn(-c4ccccc4)c3n2)cc1	4.45 µM (active)	–
O=C(NC(=S)Nc1nc(-c2ccc(Br)cc2)cs1)c1cccnc1	–	-22.4%
COc1ccc2nc(NC(=O)c3sc4nc(C)cc(C)c4c3N)sc2c1	0.0199 µM (active)	–
COc1ccc2nc(N3C(=O)CNC3=S)sc2c1	1.99 µM (active)	–
O=S(=O)(c1ccc(NC(=S)N/N=C/c2ccc(Oc3ccccc3)cc2)cc1)N1CCOCC1	1.12 µM (active)	–
c1ccc(Cn2c(-c3ccccc3)c[n+]3c2SCCC3)cc1	–	22.7%
CCOC(=O)c1sc(NC(=O)c2cc3c(s2)CCC(C)C3)nc1C (stereo not given)	0.0996 µM (active)	–
COC(=O)c1ccc2nc(Nc3nc4ccc(F)cc4s3)sc2c1	0.315 µM (active)	–
Cc1sc2ncnc(Sc3nnc4sc5ccccc5n34)c2c1C	–	-0.98%
COc1cccc(-c2cc(C(=O)N3CCc4ccccc4C3)[nH]n2)c1	–	10.3%
CCOc1ccc(C(=O)Nc2nc3ccccc3[nH]2)cc1OCC	11.2 µM (active)	–
O=C(NC(=S)Nc1nc(-c2ccccc2)cs1)c1cncc(Br)c1	3.15 µM (active)	–
O=C(O)/C=C/C(=O)Nc1ccccc1SC(F)(F)F	–	4.2%
CCOC(=O)c1oc2cccc(OCC(O)CNC(C)C)c2c1C (stereo not given)	–	16.8%
O=C(CCN1C(=O)/C(=C/c2ccccc2Cl)SC1=S)N1CCCC1	11.2 µM (active)	–
Cc1ccc(OCCn2cc(C(=S)N3CCCC3)c3ccccc32)cc1C	12.5 µM (active)	–
Cc1cc(C)nc(-n2nc(C)cc2NC(=O)CNC(C)c2ccccc2)n1 (stereo not given)	6.28 µM (active)	–
CCOC(=O)c1ccc2nc(Nc3nc4ccc(F)cc4s3)sc2c1	5.6 µM (active)	–
